From PubChem BioAssay
The full list was thinned out, with hits kept by preference.
Giardia FBPA inh-1 – inhibitors of Giardia lamblia fructose-1,6-bisphosphate aldolase. purified Giardia FBPA. hit rate 0.71% among 290,000. Potency, µM (top dose mostly 59.6 µM), usual class: inhibitors; further: nearly all actives have a fitted effect of over 55% in size
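Giardia FBPA (40 nM reagent) was preincubated 10 min at RT with compound (up to 57.5 uM final), then substrate plus GAPDH/TPI/NAD/arsenate coupling system with diaphorase/resazurin was added; resorufin fluorescence (525/598 nm) was read after 20 min.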
Cruzain Triton – blocks cruzain activity in presence of Triton detergent; P25779; hit rate 0.43% among 200,000; Potency, µM, usual class: inhibitors; purified cruzain, Z-FR-AMC fluorescence, 0.01% Triton; AID 1478; further: nearly all actives have a fitted effect of over 40% in size
Target sequence (P25779 123-467 limits assumed): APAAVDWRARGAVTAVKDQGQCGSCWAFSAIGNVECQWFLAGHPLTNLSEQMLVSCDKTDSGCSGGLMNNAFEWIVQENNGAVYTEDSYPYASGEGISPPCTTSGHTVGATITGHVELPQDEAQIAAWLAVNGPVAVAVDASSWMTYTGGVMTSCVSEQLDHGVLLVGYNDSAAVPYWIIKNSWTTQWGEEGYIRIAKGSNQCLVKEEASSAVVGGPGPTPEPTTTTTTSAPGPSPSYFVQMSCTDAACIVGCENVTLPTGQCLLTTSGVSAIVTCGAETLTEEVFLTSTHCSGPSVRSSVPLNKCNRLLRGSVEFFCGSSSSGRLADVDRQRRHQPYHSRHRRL
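Detergent-containing arm of a paired screen for aggregation-based inhibition: 0.01% Triton X-100 present. Cruzain at 1.5 nM cleaved 2 uM Z-FR-AMC at pH 5.5 with 5 mM DTT; AMC fluorescence gain over 60 s measured activity.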
Cruzain noTriton – inhibitors of Trypanosoma cruzi cruzain without detergent. hit rate 2.3% among 200,000. purified cruzain, Z-FR-AMC fluorescence, no detergent. Potency, µM, hits mostly inhibitors. P25779; further: nearly all actives have a fitted effect of over 40% in size
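Detergent-free condition (0.00005% Triton X-100) in acetate buffer pH 5.5 with DTT. 1.5 nM enzyme and compound were pre-mixed 15 min, then 2 uM Z-FR-AMC substrate added; reaction progress from fluorescence change between first and third reads (60 s).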
Giardia growth – inhibitors of Giardia lamblia growth; shares compounds with Giardia FBPA inh-1; Giardia lamblia trophozoite growth inhibition; Potency, µM (series often up to 57.5 µM), most hits filed as inhibitors; hit rate 5% among 1,500; AID 2785;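 further: trophozoites exposed to compound for 48 h at 37 °C; nearly all actives have a fitted effect of over 70% in size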
Mammal cell tox – mammalian cytotoxicity of Giardia aldolase inhibitor hits | shares compounds with Giardia FBPA inh-1 | mammalian cell viability counter-screen, qHTS | Potency, µM (titrated, usually from 57.5 µM), most hits filed as inhibitors | hit rate 4% among 1,500;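 further: Chinese hamster ovary cells used as mammalian cytotoxicity surrogate; viability measured as cellular ATP by luminescence; compound exposure lasted 48 h before reading; nearly all actives have a fitted effect of over 60% in size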
Giardia FBPA inh-2 – confirmation of Giardia fructose-bisphosphate aldolase inhibitors; shares compounds with Giardia FBPA inh-1; purified Giardia aldolase enzyme activity, qHTS; Potency, µM (top dose mostly 57.5 µM), most hits filed as inhibitors; hit rate 5% among 1,500; further: nearly all actives have a fitted effect of over 45% in size
Rabbit FBPA inh – rabbit FBP aldolase inhibition by Giardia aldolase hits. shares compounds with Giardia FBPA inh-1. Rabbit muscle FBPA enzyme inhibition, selectivity counter-screen. Potency, µM (series often up to 57.5 µM), most hits filed as inhibitors. hit rate 4% among 1,500; further: nearly all actives have a fitted effect of over 60% in size
GAPDH coupling – counter-screen for Giardia aldolase inhibitors: GAPDH coupling enzyme; GAPDH coupling enzyme counterscreen, biochemical, qHTS; shares compounds with Giardia FBPA inh-1; hit rate 6% among 1,500; AID 2795; Potency, µM (series often up to 57.5 µM), most hits filed as inhibitors; further: nearly all actives have a fitted effect of over 55% in size
Of the large screens only hits and unclear results are named; the others gave an inactive call (follow-up assays come after a bar, where shown); [ ] = remark or other dose. The call rests on the fitted dose curve; in most records, active means well fitted curve in the direction sought with a large enough effect; inconclusive means small, poorly fitted or top-dose-only effect, or another doubt; inactive means no such curve, though single readings can be large; an effect the other way counts as inactive or inconclusive.

Cc1ccc2nc(SCC(=O)Nc3ccc(C)c([N+](=O)[O-])c3)[nH]c2c1	none
O=c1nc(N/N=C/c2c[nH]c3ccccc23)cn[nH]1	Giardia FBPA inh-1 18µM (no result: Cruzain Triton, Cruzain noTriton) | Giardia growth inactive | Mammal cell tox inactive | Giardia FBPA inh-2 inactive | Rabbit FBPA inh inactive | GAPDH coupling inactive
CCCn1c(C)cc(-c2csc(N)n2)c1C	Cruzain noTriton inconclusive
CCCCn1c(CNC(=O)C23CC4CC(CC(C4)C2)C3)nnc1SCC(=O)Nc1ccccc1	Cruzain noTriton inconclusive (no result: Giardia FBPA inh-1)
O=C(O[C@@H]1OC2COC(=O)c3cc(O)c(O)c(O)c3-c3c(cc(O)c(O)c3O)C(=O)O[C@@H]([C@H]1O)[C@@H]2O)c1cc(O)c(O)c(O)c1	Giardia FBPA inh-1 inconclusive | Giardia growth inactive | Mammal cell tox inactive | Giardia FBPA inh-2 inconclusive | Rabbit FBPA inh inconclusive | GAPDH coupling inconclusive
CCN(CCCNC(=O)CN1N=C(c2ccc(OC)cc2)CCC1=O)c1cccc(C)c1	none (no result: Giardia FBPA inh-1)
COC(=O)C1=C(C(=O)OC)[C@@H]2Nc3ccccc3[C@@]23C[C@@H](C(=O)OC)N(S(=O)(=O)c2ccc(Br)cc2)C3=N1	none (no result: Cruzain Triton, Cruzain noTriton)
COc1cc(C(=O)O/N=C2\C=CC(=O)C=C2C)cc(OC)c1OC	Giardia FBPA inh-1 4µM | Giardia growth inactive | Mammal cell tox inconclusive | Giardia FBPA inh-2 28µM | Rabbit FBPA inh 32µM | GAPDH coupling 32µM
ClCCCCl	none (no result: Giardia FBPA inh-1)
Cc1oc2c(c(C)cc3oc(=O)c(CC(=O)NCCc4ccccc4)c(C)c32)c1C	none (no result: Giardia FBPA inh-1)
Cn1ccc2c(OCC(=O)NCc3ccccc3Cl)cccc2c1=O	none (no result: Giardia FBPA inh-1)
CCOP(=O)(OCC)C(=Cc1cc(C(C)(C)C)c(O)c(C(C)(C)C)c1)P(=O)(OCC)OCC	none (no result: Cruzain Triton, Cruzain noTriton)
CCCCn1c(CCCNC(=O)c2cccc(C)c2)nc2ccccc21	none (no result: Giardia FBPA inh-1)
CC(C)C(NC(=O)OCc1ccccc1)C(=O)OCC(=O)N1CCCCC1 (stereo not drawn)	none
Cc1cccc(C(=O)Nc2cc(-c3ccccc3F)nn2-c2ccccc2)c1	none (no result: Giardia FBPA inh-1)
COc1ccc(CCN(Cc2ccccn2)C(=S)Nc2cccc(SC)c2)cc1OC	Giardia FBPA inh-1 10µM (no result: Cruzain Triton, Cruzain noTriton) | Giardia growth inactive | Mammal cell tox inactive | Giardia FBPA inh-2 inactive | Rabbit FBPA inh inactive | GAPDH coupling inactive
COc1ccc(CNC(=O)CN2C(=O)C3CCCN3c3ncc(Cl)cc32)cc1 (stereo not drawn)	none
COc1ccccc1/C=C/c1nc(C#N)c(N2CCN(c3ccccc3)CC2)o1	none (no result: Giardia FBPA inh-1)
COCCNC(=O)C(OC(=O)c1cccs1)c1ccccc1 (stereo not drawn)	none
CCN1CCN(CC(=O)Nc2cc3c(cc2C(C)=O)OCO3)CC1	Giardia FBPA inh-1 13µM (no result: Cruzain Triton, Cruzain noTriton) | Giardia growth inactive[10.4 µM] | Mammal cell tox inactive | Giardia FBPA inh-2 inactive | Rabbit FBPA inh inactive | GAPDH coupling inactive
CCCCCCCCOc1c(OC)cc(/C=C/C(=O)N2CCN(c3ccc(C)c(C)c3)CC2)cc1OC	none (no result: Cruzain Triton, Cruzain noTriton)
CCN(CC)c1nc(N2CCN(CCO)CC2)nc2ccccc12	Giardia FBPA inh-1 13µM (no result: Cruzain Triton, Cruzain noTriton) | Giardia growth inactive | Mammal cell tox inactive | Giardia FBPA inh-2 inactive | Rabbit FBPA inh inactive | GAPDH coupling inactive
C/C(CC(=O)Nc1ccc(Cl)cc1C(F)(F)F)=N\NC(N)=S	Giardia FBPA inh-1 20µM (no result: Cruzain Triton, Cruzain noTriton) | Giardia growth inactive[10.4 µM] | Mammal cell tox inactive | Giardia FBPA inh-2 inactive | Rabbit FBPA inh inactive | GAPDH coupling inactive
Nc1ccc2nc(Cc3ccccc3)[nH]c2c1	Giardia FBPA inh-1 16µM (no result: Cruzain Triton, Cruzain noTriton) | Giardia growth inactive[10.4 µM] | Mammal cell tox inactive | Giardia FBPA inh-2 inactive | Rabbit FBPA inh inactive | GAPDH coupling inactive
N#Cc1c(Cl)nc(Cl)c2c1CCN(Cc1ccccc1)C2	none
Cc1ccc(NC(=O)CN2C(=O)CC(c3ccc(C)c(C)c3)=Nc3ccccc32)cc1	none (no result: Giardia FBPA inh-1)
COc1ccc(Cc2c(O)[nH]c(=S)[nH]c2=O)cc1	Giardia FBPA inh-1 25µM (no result: Cruzain Triton, Cruzain noTriton) | Giardia growth inactive[10.4 µM] | Mammal cell tox inactive | Giardia FBPA inh-2 inactive | Rabbit FBPA inh inactive | GAPDH coupling inactive
CCOc1ccc(CNCc2c(C(=O)O)c(C)n(Cc3ccc(C)cc3)c2C)cc1	none (no result: Giardia FBPA inh-1)
COc1ccc(C(=O)O)nc1C	Giardia FBPA inh-1 4µM (no result: Cruzain Triton, Cruzain noTriton) | Giardia growth inactive | Mammal cell tox inactive | Giardia FBPA inh-2 inactive | Rabbit FBPA inh inactive | GAPDH coupling inactive
Cc1cccn2c(=O)c3cc(S(=O)(=O)c4ccccc4)c(=N)n(CC4CCCO4)c3nc12 (stereo not drawn)	none (no result: Cruzain Triton, Cruzain noTriton)
COc1cccc(CNS(=O)(=O)c2ccc(N3CCCCS3(=O)=O)cc2)c1	none (no result: Giardia FBPA inh-1)
